From PubChem BioAssay AID686979 (National Center for Advancing Translational Sciences (NCATS), 2013)
The whole screen tested about 420,000 compounds, of which about 50,000 (12%) were called active. Not shown: some 26% with an inconclusive outcome. Calls come from the whole dose curve; as a rule, active = well fitted inhibition curve with a large enough effect; inconclusive = small, poorly fitted or top-dose-only effect; inactive = flat fitted curve, though single readings scatter. The sample as a whole holds a higher share of actives than the screen did.

Assay: qHTS for Inhibitors of human tyrosyl-DNA phosphodiesterase 1 (TDP1): qHTS in cells in presence of CPT; note: nearly all actives have a fitted effect of over 55% in size
Settings: chicken DT40 Tdp1-/-;hTDP1 cells + 20 nM CPT, ATP luminescence, 48 h; series mostly up to 46.2 µM; activity change, negative = growth inhibition: at the top concentration
Excerpt: Human tyrosyl-DNA phosphodiesterase 1 (TDP1) is a novel repair gene, and we propose to use it as a new target for anticancer drug development. TDP1 is not an essential protein, but under treatment with topoisomerase I poison (camptothecin: CPT), TDP1 works as a critical factor for cell survival. To directly identify novel TDP1 inhibitors active in a cellular environment, we have knocked-out the Tdp1 gene in chicken DT40 cells (Tdp1-/-) and generated a complemented counterpart cells that contains a stable transfection of the human TDP1 gene (Tdp1-/-;hTDP1 cells). For the primary screen, Tdp1-/-;hTDP1 cells will be exposed to small molecules in the presence or absence of CPT, and their growth kinetics will be evaluated after 48 hours by measuring ATP activity. […] The hit compounds will then be evaluated in the presence or absence of CPT using Tdp1-/- cells. […] In tertiary assays, biochemical gel-based assays will be used to assess whether the hit compounds specifically target TDP1. To this end, we have screened this cell line against the MLSMR in two primary screens. In one screen we add CPT and in the other we screen in the absence of CPT; this AID represents the screen where CPT was present. NIH Chemical Genomics Center [NCGC] NIH Molecular Libraries Probe Centers Network [MLPCN] MLPCN Grant: MH095538 Assay Submitter (PI): Yves Pommier, NCI
DT40-hTDP1 cells with 20 nM Camptothecin (add 20 microL of 1 mM CPT stock in 1 L of cell culture medium) were dispensed at 400 cells/5microL/well in tissue culture treated 1536-well white wall/solid bottom assay plates (Greiner Bio-One North America, NC, U.S.A.) using a Multidrop Combi 8 channel dispenser (Thermo Fisher, Waltham, MA, USA). 23 nL compounds and controls were transferred using the pin tool (Kalypsys, San Diego, CA, USA) to the assay plates. The assay plates were then incubated at 37 masculineC for a minimum 48 hr. Three microL of Cell Titer Glo solution was added to the plates and incubated at RT in dark for 30 min. Luminescence was read using ViewLux (Perkin Elmer) with 1 sec exposure slow speed, high gain and 2x binning.
% is set by controls: 0 for no effect and ±100 for the full control effect; potency is the fitted concentration of half-maximal effect.

Row | Compound | activity change, negative = growth inhibition | Potency
1 | CC(=O)n1c(C=Nc2ccccc2)c(O)c2ccccc21 | -0.272% (inactive) | –
2 | O=C(OCC(=O)N1CCCCCC1)c1cccc(Cl)c1Cl | -1.2% (inactive) | –
3 | O=C(c1ccc(F)cc1)N1CCC(C(=O)N2CCN(S(=O)(=O)c3ccccc3Br)CC2)CC1 | -22.5% (inactive) | –
4 | O=[N+]([O-])c1ccc(CN2CC(N3CCC(c4ccccc4)CC3)CS2(=O)=O)cc1 (centres undefined) | – | 18.4 µM (active)
5 | COc1ccc(/C(N)=N/OC(=O)Cc2ccccc2)cc1 | 13.2% (inactive) | –
6 | Cc1cc(C)cc(NC(=O)c2cccc(NC(=O)C3C4CC5OC(=O)C3C5C4)c2)c1 (centres undefined) | -4.86% (inactive) | –
7 | O=C(NCCc1ccccn1)c1nc(Cn2cc([N+](=O)[O-])cn2)no1 | 5.17% (inactive) | –
8 | O=C(NCc1ccccc1)C1CCN(S(=O)(=O)c2ccc3[nH]c(=O)ccc3c2)CC1 | -5.45% (inactive) | –
9 | Fc1ccc(-c2ccc(NCCN3CCOCC3)nn2)cc1 | 14.9% (inactive) | –
10 | Oc1ccc(-c2[nH]ncc2-c2nc3ccccc3s2)c(O)c1 | -5.33% (inactive) | –
11 | O=C(Nc1ccc(OC(F)(F)F)cc1)c1ccc2c(c1)no[n+]2[O-] | – | 4.11 µM (active)
12 | CCC1CCCCN1S(=O)(=O)Cc1ccccc1Cl (centres undefined) | -0.993% (inactive) | –
13 | Cc1cccc(-n2ncc(Cl)c(Cl)c2=O)c1 | – | 5.17 µM (active)
14 | COc1ccc(C2=NN(c3nc4ccccc4s3)C(=O)C2)cc1 | – | 20.6 µM (active)
15 | Cc1ccnc(NS(=O)(=O)c2ccc(NC(=O)c3oc4ccc(F)cc4c3C)cc2)n1 | -8.42% (inactive) | –
16 | O=c1[nH]c(CCl)nc2cc(-c3ccc(Cl)cc3)sc12 | – | 5.17 µM (active)
17 | COc1ccc2ccccc2c1/C=N/NC(=O)c1cc(C)[nH]n1 | – | 8.2 µM (active)
18 | COCCCNCC(=O)Nc1sc(C)c(C)c1C(=O)OC | -13.3% (inactive) | –
19 | O=C(Nc1cccc(C(F)(F)F)c1)c1cnccn1 | 0.881% (inactive) | –
20 | CCCC(=O)Nc1ccc2oc(-c3ccc(O)c(Br)c3)nc2c1 | -15.1% (inactive) | –
21 | O=C(CN1CCSCC1)N/N=C/c1ccc(F)cc1F | 0.367% (inactive) | –
22 | Cc1ccc(C(=O)OCC(=O)NC2CCCCCCC2)cc1C | -4.81% (inactive) | –
23 | Cc1ccc(S(=O)(=O)N(Cc2cc3ccccc3[nH]c2=O)CC2CCCO2)cc1 (centres undefined) | -17.1% (inactive) | –

Row | Compound | activity change, negative = growth inhibition | Potency
24 | O=C(NN1C(=O)C2C3C=CC(C3)C2C1=O)c1ccco1 (centres undefined) | 12.1% (inactive) | –
25 | COc1ccccc1NC(=O)CN1C(=O)c2ccccc2Sc2ccc(C(=O)N3CCCC3)cc21 | 8.88% (inactive) | –
26 | C/C(=N/NC(=S)Nc1ccccc1)c1ccc2c(c1)OCO2 | – | 0.82 µM (active)
27 | CC(Nc1ccc([N+](=O)[O-])cc1[N+](=O)[O-])c1ccccc1 (centres undefined) | 3.71% (inactive) | –
28 | CC(C)Oc1ccc(C(=O)NC(C)(C)CO)cc1 | -10.2% (inactive) | –
29 | COc1cccc(C(=O)Nc2ccc(NC(=O)c3ccco3)cn2)c1 | -16.7% (inactive) | –
30 | O=C(CNC(=O)[C@@H]1Cc2ccccc2CN1)NC1CCCCC1 | -2.66% (inactive) | –
31 | COc1ccc(-n2nc(C(=O)NCCc3ccc(Cl)cc3)c3c4ccccc4n(C)c3c2=O)cc1Cl | – | 3.66 µM (active)
32 | CC1(C(=O)NS(=O)(=O)c2ccccc2)CCN1C(=O)Cc1ccc(-c2ccccc2)cc1 (centres undefined) | -7.34% (inactive) | –
33 | Cc1ccccc1OS(=O)(=O)c1cccc([N+](=O)[O-])c1 | -23.5% (inactive) | –
34 | CC(Oc1ccccc1[N+](=O)[O-])C(=O)N/N=C/c1ccoc1 (centres undefined) | -10.4% (inactive) | –
35 | CC1CCN(C(NC(=O)c2ccco2)C(=O)c2ccccc2)CC1 (centres undefined) | -18.3% (inactive) | –
36 | O=[N+]([O-])c1ccc2[nH]c3c(c2c1)CCCC3O (centres undefined) | 2.97% (inactive) | –
37 | O=S(=O)(NCC1CC1)c1ccc(F)c(Cl)c1 | 8.32% (inactive) | –
38 | CC(C)(C)NC(=O)CSc1nc(-c2ccc(F)cc2)cc(C(F)(F)F)n1 | – | 20.6 µM (active)
39 | CCN1C(=O)/C(=C\N2CCN(c3cccc(Cl)c3)CC2)SC1=S | -25.7% (inactive) | –
40 | Cc1ccc(CC(=O)N(C)CC(=O)N(CC(C)C)c2c(N)n(CC(C)C)c(=O)[nH]c2=O)cc1C | 2.72% (inactive) | –
41 | CCn1c(C)nc2cc(C(=O)NNS(=O)(=O)c3ccc(C)cc3C)ccc21 | -15.2% (inactive) | –
42 | NC(=O)Cn1cc(/C=N\NS(=O)(=O)c2ccccc2)c2ccccc21 | -4.65% (inactive) | –
43 | COC(=O)c1ccc2c(c1)S(=O)(=O)NC2C (centres undefined) | 7.67% (inactive) | –
44 | Cc1ccccc1N1CCN(C(=O)c2cccnc2)CC1 | -0.308% (inactive) | –
45 | O=C(N/N=C/c1ccc(O)c2ccccc12)c1cccnc1 | -13.9% (inactive) | –
46 | Cc1nc(-c2ccccc2)sc1C(=O)/C=C/N(C)C | – | 23.1 µM (active)

Row | Compound | activity change, negative = growth inhibition | Potency
47 | Cc1ccc(CN2CCN(c3ncccn3)CC2)c(C)c1 | 27.8% (inactive) | –
48 | Cc1nc2ccc(C(=O)N3CCN(c4ccccc4)CC3)cc2s1 | -6.74% (inactive) | –
49 | CCc1ccccc1N1CC(c2nc3ccccc3n2CCCCOc2ccccc2)CC1=O (centres undefined) | -23.8% (inactive) | –
50 | COc1cccc(CN(C)CC2CCCN(CCc3ccc(Cl)cc3)C2)c1OC (centres undefined) | – | 16.4 µM (active)
51 | COc1ccccc1C(=O)NC(CCSC)C(=O)NNC(=O)c1ccccc1C (centres undefined) | 7.15% (inactive) | –
52 | Cc1cccc(NC(=O)Cn2c(=O)n(CCC(C)C)c(=O)c3cccnc32)c1 | -24.7% (inactive) | –
53 | O=C(NCCc1ccccc1)c1ccc(OCCOc2ccccc2)cc1 | 0.389% (inactive) | –
54 | COc1ccc(/C=N/n2nnnc2N)cc1OC | 18.6% (inactive) | –
55 | O=S(=O)(c1ccc(F)cc1)N1CC=C(c2ccccc2)CC1 | -1.63% (inactive) | –
56 | Cc1c(Cl)cccc1NC(=S)NCc1ccc2c(c1)OCO2 | -25.6% (inactive) | –
57 | O=C(N[C@@H](Cc1c[nH]c2ccccc12)C(=O)O)OCC1c2ccccc2-c2ccccc21 | 6.57% (inactive) | –
58 | Cc1cccc(OC(C)C(=O)N2CCc3ccccc3C2)c1 (centres undefined) | -13.5% (inactive) | –
59 | Cc1ccc(OC(=O)c2ccccc2C(=O)OCC(F)(F)C(F)F)cc1 | 4.61% (inactive) | –
60 | O=c1[nH]oc(O)c1-c1ncc(C(F)(F)F)cc1Cl | 7.03% (inactive) | –
61 | CCOc1ccc(CCNC(=O)COC(=O)C2CCN(S(=O)(=O)c3ccccc3)CC2)cc1OCC | 1.91% (inactive) | –
62 | CN(Cc1ccccc1)c1ncnc2onc(-c3ccc(F)cc3)c12 | – | 23.1 µM (active)
63 | O=C1/C(=C\c2ccsc2)NC(=S)N1c1ccccc1 | -5.02% (inactive) | –
64 | CCN1CCN(C(=O)CN(C)S(=O)(=O)c2ccc3ccccc3c2)CC1 | -28.4% (inactive) | –
65 | CS(=O)(=O)N(Cc1nc2sc3c(c2c(=O)[nH]1)CCCC3)C1CCCCC1 | – | 20.6 µM (active)
66 | Cn1ncc2c(N3CCCCC3)nc(NCCCO)nc21 | -2.76% (inactive) | –
67 | Cc1ccc(NC(=O)COc2ccc(/C=C3/NC(=O)NC3=O)cc2)cc1 | -9.1% (inactive) | –
68 | O=C(Nc1cccnc1Oc1ncnc2cc(Cl)ccc12)c1ccc(F)cc1 | 8.31% (inactive) | –
69 | COc1c(C)cc(C(O)c2ncc(-c3cccc(C(F)(F)F)c3)[nH]2)cc1C (centres undefined) | – | 23.1 µM (active)
